In article PMC7862700, “An all-to-all approach to the identification of sequence-specific readers for epigenetic DNA modifications on cytosine”:

Experiments:
Assay in all cases: DAPPL (digital affinity profiling via proximity ligation, sequencing); 10 mM Tris-HCl pH 7.5, 50 mM NaCl, 1 mM DTT, 4% glycerol, room temperature, 30 min; GST-TFs on glutathione beads, 16-mer random dsDNA library, 0.1% formaldehyde crosslink after washing; high values mean tight binding
[1] = target: T1, FLI1 (Homo sapiens, UniProt Q01543 1-452); conditions: protein: recombinant; tags: N-terminal GST; dsDNA, one strand shown
T1 sequence: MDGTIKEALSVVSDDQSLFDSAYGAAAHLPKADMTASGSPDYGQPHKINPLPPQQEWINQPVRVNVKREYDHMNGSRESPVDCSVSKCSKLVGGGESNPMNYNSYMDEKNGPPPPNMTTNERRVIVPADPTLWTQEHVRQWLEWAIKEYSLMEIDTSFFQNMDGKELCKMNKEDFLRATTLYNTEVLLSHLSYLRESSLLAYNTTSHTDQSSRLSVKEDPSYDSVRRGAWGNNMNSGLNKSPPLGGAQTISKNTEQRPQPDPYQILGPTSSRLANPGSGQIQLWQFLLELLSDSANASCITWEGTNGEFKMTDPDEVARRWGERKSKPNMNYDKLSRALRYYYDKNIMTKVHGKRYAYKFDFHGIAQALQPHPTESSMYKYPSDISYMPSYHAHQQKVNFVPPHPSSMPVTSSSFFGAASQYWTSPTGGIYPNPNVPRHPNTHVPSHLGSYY
In short: (§1)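 A tag-only sample was pooled with DNA-barcoded human transcription factors that had been expressed in yeast as GST fusions and captured on glutathione beads. The pools were incubated for 30 min at room temperature with 200 nmole of a random double-stranded 16-mer DNA library in Tris/NaCl/DTT/glycerol buffer, then washed, crosslinked with 0.1% formaldehyde, proximity-ligated (BsaI/T4 ligase, 1 h, 37 °C), PCR-amplified and sequenced on an Illumina NextSeq500. Binding signal is each hexamer's read frequency for a factor divided by its frequency for the tag-only sample.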

[2] = target: T2, ELK1 (Homo sapiens, UniProt P19419 1-428); conditions: protein: recombinant; tags: N-terminal GST; dsDNA, one strand shown
T2 sequence: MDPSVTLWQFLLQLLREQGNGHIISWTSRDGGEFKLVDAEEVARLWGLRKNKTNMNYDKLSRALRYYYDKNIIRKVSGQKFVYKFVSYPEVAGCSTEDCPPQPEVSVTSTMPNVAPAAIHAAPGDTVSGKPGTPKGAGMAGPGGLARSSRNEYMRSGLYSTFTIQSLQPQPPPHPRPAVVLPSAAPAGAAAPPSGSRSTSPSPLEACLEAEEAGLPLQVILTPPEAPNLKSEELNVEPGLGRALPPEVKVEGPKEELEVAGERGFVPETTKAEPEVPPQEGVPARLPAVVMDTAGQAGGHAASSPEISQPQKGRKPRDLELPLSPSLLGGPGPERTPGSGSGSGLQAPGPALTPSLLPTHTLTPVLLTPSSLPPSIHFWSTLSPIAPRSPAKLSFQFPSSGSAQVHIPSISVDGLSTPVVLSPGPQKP
In short: as §1

[3] = target: T3, GABPA (Homo sapiens, UniProt Q06546 1-454); conditions: protein: recombinant; tags: N-terminal GST; dsDNA, one strand shown
T3 sequence: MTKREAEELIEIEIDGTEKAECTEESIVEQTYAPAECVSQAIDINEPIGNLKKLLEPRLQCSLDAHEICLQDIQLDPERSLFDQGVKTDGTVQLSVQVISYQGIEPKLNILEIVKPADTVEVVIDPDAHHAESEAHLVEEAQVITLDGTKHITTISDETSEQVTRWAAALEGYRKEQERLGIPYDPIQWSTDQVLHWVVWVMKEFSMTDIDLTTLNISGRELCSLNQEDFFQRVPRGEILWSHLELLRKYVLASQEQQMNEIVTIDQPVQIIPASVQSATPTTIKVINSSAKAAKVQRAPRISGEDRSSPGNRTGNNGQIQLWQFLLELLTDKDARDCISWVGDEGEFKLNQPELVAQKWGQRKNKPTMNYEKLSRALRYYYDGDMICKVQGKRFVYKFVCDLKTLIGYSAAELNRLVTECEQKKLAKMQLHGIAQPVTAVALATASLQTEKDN
In short: as §1

[4] = target: T4, ERG (Homo sapiens, UniProt P11308 1-479); conditions: protein: recombinant; tags: N-terminal GST; dsDNA, one strand shown
T4 sequence: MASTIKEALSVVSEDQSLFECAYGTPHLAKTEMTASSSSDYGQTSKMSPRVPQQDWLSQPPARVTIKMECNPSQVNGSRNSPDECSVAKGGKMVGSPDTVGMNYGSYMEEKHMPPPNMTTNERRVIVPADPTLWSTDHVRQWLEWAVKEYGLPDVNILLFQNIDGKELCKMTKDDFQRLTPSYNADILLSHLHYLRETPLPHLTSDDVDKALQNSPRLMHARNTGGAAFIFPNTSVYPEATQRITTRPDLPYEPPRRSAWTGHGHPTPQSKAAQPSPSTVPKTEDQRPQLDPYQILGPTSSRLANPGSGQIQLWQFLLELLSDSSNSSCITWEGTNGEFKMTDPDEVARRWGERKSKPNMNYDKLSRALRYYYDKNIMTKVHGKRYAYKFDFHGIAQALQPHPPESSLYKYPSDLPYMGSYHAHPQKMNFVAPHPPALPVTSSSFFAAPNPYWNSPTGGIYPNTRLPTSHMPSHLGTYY
In short: as §1

[5] = target: ELF1 (Homo sapiens, UniProt P32519 1-619); conditions: protein: recombinant; tags: N-terminal GST; dsDNA, one strand shown
ELF1, sequence (P32519 whole entry): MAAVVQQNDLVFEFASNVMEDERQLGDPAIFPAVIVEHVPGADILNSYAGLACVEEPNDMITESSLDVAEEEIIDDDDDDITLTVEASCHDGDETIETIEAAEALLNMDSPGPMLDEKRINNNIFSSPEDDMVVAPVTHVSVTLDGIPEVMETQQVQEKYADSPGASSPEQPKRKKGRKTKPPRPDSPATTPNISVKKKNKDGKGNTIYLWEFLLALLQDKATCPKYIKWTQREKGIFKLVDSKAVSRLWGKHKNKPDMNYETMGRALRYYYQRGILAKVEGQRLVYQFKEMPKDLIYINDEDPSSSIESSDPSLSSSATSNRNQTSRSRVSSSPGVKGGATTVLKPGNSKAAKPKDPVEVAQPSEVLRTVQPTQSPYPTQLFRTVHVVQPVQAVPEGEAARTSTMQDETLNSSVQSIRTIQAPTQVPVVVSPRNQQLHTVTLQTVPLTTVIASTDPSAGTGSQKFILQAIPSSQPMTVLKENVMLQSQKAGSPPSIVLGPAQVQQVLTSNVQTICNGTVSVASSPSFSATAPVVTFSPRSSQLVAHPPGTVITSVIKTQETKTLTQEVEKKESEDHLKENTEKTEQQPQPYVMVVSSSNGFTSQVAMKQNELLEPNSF
In short: as §1

[6] = target: T5, EHF (Homo sapiens, UniProt Q9NZC4 1-300); conditions: protein: recombinant; tags: N-terminal GST; dsDNA, one strand shown
T5 sequence: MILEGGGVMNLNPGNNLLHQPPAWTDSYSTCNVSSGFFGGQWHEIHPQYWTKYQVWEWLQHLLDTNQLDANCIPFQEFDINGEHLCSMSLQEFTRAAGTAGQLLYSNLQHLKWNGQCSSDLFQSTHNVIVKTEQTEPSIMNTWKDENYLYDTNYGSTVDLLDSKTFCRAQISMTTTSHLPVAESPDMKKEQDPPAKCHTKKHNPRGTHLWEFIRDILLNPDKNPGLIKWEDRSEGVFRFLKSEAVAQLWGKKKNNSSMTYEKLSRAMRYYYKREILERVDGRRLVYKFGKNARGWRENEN
In short: as §1

[7] = target: SPI1 (Homo sapiens, UniProt P17947 1-270); conditions: protein: recombinant; tags: N-terminal GST; dsDNA, one strand shown
In short: as §1

[8] = target: SPIB (Homo sapiens, UniProt Q01892 1-262); conditions: protein: recombinant; tags: N-terminal GST; dsDNA, one strand shown
SPIB, sequence (Q01892 whole entry): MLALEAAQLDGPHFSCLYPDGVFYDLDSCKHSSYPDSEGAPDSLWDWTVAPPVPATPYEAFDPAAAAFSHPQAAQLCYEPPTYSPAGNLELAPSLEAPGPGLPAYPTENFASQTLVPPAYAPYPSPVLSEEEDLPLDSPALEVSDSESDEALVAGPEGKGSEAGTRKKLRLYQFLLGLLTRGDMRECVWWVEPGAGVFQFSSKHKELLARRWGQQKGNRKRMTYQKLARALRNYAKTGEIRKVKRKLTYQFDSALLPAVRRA
In short: as §1

[9] = target: T6, ELK3 (Homo sapiens, UniProt P41970 1-407); conditions: protein: recombinant; tags: N-terminal GST; dsDNA, one strand shown
T6 sequence: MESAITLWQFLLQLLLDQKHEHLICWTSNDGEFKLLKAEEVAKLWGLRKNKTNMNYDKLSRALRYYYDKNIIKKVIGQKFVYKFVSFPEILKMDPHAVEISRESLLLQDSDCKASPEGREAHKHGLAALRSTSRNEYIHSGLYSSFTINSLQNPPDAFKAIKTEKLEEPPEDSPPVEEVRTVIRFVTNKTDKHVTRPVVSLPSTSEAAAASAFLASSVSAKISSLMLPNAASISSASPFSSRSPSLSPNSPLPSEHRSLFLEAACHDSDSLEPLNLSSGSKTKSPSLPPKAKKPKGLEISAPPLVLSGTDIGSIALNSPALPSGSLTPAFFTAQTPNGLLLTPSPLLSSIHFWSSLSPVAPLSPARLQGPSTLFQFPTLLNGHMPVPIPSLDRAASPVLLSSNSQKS
In short: as §1

[10] = target: T7, FEV (Homo sapiens, UniProt Q99581 1-238); conditions: protein: recombinant; tags: N-terminal GST; dsDNA, one strand shown
T7 sequence: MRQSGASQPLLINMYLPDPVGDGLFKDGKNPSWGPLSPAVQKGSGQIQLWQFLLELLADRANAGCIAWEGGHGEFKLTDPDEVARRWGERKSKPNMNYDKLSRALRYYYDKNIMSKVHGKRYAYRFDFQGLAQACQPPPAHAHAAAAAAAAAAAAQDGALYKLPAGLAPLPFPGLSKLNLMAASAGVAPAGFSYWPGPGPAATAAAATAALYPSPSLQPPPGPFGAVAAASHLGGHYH
In short: as §1

[11] = target: ETV5 (Homo sapiens, UniProt P41161 1-510); conditions: protein: recombinant; tags: N-terminal GST; dsDNA, one strand shown
ETV5, sequence (P41161 whole entry): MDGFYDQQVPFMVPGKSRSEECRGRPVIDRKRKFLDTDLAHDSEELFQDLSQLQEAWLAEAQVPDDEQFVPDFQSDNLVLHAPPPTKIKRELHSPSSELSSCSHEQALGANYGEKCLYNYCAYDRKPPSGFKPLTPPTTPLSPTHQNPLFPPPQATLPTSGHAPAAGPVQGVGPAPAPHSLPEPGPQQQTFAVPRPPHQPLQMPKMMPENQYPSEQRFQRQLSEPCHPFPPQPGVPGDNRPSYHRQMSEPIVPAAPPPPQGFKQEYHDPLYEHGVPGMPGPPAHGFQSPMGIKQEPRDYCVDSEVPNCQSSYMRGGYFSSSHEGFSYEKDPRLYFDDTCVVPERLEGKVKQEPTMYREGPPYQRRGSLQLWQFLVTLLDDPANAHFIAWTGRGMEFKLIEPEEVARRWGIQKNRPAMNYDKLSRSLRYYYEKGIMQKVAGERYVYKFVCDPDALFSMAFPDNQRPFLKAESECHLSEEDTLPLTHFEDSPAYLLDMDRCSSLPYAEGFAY
In short: as §1

[12] = target: HSF1 (Homo sapiens, UniProt Q00613 1-529); conditions: protein: recombinant; tags: N-terminal GST; chain copies: 3; dsDNA, one strand shown
HSF1, sequence (Q00613 whole entry): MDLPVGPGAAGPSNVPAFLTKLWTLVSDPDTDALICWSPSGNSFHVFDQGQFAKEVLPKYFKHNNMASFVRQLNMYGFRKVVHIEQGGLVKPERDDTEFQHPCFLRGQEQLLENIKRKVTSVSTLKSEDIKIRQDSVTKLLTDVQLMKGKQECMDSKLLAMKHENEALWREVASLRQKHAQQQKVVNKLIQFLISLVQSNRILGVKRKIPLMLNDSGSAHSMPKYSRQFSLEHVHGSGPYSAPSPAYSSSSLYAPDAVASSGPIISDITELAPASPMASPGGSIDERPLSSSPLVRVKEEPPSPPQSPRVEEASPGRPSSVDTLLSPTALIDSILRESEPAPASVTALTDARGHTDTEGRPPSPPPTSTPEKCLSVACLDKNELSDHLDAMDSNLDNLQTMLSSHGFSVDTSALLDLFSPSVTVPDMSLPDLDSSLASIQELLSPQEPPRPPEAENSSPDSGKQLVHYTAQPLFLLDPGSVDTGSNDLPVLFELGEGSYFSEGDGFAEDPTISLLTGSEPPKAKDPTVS
In short: as §1

[13] = target: T8, SPIC (Homo sapiens, UniProt Q8N5J4 1-248); conditions: protein: recombinant; tags: N-terminal GST; dsDNA, one strand shown
T8 sequence: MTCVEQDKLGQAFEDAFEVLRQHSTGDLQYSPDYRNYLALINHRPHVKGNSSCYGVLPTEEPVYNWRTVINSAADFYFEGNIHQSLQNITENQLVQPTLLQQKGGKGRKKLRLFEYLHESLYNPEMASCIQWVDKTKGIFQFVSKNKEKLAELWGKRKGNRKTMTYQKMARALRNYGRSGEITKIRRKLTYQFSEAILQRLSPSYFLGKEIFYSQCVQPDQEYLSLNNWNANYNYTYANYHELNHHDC
In short: as §1

[14] = target: ELF4 (Homo sapiens, UniProt Q99607 1-663); conditions: protein: recombinant; tags: N-terminal GST; dsDNA, one strand shown
ELF4, sequence (Q99607 whole entry): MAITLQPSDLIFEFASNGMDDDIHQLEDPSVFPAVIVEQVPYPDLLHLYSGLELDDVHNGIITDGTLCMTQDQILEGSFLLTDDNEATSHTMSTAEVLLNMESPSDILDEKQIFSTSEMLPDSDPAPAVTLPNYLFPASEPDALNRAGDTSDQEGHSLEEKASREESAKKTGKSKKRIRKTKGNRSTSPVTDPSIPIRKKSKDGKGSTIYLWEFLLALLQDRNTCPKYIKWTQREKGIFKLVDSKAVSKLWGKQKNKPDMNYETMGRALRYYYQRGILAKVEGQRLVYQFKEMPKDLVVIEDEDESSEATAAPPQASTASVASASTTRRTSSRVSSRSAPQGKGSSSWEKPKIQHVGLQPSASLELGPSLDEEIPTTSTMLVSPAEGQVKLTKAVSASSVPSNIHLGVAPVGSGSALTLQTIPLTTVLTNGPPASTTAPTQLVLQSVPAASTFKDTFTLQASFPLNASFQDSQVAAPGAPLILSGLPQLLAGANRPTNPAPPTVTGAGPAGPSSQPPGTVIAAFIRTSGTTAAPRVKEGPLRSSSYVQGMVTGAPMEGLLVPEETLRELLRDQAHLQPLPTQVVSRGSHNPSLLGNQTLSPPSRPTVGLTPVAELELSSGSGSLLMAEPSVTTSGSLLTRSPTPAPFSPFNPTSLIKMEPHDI
In short: as §1

[15] = target: T9, ELK4 (Homo sapiens, UniProt P28324-2 1-405); conditions: protein: recombinant; tags: N-terminal GST; dsDNA, one strand shown
T9 sequence: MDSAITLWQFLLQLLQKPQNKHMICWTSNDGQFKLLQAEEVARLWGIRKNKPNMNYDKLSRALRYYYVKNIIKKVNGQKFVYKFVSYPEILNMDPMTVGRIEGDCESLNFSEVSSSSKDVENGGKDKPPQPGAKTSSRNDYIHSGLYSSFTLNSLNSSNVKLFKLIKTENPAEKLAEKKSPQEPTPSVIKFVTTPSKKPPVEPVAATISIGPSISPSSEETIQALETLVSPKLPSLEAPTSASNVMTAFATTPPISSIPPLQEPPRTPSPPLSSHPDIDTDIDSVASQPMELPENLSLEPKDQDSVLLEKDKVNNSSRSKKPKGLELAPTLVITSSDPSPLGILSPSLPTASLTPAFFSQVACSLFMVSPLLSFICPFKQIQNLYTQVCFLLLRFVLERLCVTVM
In short: as §1

[16] = target: T10, ETV2 (Homo sapiens, UniProt O00321 1-342); conditions: protein: recombinant; tags: N-terminal GST; dsDNA, one strand shown
T10 sequence: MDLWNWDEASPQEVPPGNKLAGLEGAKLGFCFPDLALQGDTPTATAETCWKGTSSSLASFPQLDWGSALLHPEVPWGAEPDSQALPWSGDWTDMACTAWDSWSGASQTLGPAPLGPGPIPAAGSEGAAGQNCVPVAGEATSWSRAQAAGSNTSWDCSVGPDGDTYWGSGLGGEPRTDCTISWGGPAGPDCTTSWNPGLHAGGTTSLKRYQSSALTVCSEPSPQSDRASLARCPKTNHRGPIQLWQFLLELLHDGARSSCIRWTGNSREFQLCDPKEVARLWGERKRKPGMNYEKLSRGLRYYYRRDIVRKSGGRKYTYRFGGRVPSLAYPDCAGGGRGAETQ
In short: as §1

[17] = target: T11, ELF3 (Homo sapiens, UniProt P78545 1-371); conditions: protein: recombinant; tags: N-terminal GST; dsDNA, one strand shown
T11 sequence: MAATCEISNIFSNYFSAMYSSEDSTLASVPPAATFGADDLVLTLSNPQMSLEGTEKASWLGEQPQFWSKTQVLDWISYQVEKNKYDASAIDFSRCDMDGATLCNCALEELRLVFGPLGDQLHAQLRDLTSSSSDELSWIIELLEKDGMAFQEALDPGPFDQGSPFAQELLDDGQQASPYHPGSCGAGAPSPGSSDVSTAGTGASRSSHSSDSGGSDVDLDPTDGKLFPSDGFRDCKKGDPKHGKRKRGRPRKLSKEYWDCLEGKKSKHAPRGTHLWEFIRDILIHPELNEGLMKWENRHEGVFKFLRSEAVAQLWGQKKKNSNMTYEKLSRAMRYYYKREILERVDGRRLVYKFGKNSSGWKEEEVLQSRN
In short: as §1

[18] = target: CRX (Homo sapiens, UniProt O43186 1-299); conditions: protein: recombinant; tags: N-terminal GST; dsDNA, one strand shown
CRX, sequence (O43186 whole entry): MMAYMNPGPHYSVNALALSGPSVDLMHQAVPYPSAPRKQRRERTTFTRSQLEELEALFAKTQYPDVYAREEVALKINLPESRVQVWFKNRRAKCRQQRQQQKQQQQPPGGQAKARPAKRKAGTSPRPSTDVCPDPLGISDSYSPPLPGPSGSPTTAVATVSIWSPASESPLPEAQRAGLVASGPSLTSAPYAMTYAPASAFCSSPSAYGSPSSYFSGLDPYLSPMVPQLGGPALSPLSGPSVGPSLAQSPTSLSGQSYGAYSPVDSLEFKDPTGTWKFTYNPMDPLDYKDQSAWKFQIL
In short: as §1

[19] = target: ETV1 (Homo sapiens, UniProt P50549 1-477); conditions: protein: recombinant; tags: N-terminal GST; dsDNA, one strand shown
ETV1, sequence (P50549 whole entry): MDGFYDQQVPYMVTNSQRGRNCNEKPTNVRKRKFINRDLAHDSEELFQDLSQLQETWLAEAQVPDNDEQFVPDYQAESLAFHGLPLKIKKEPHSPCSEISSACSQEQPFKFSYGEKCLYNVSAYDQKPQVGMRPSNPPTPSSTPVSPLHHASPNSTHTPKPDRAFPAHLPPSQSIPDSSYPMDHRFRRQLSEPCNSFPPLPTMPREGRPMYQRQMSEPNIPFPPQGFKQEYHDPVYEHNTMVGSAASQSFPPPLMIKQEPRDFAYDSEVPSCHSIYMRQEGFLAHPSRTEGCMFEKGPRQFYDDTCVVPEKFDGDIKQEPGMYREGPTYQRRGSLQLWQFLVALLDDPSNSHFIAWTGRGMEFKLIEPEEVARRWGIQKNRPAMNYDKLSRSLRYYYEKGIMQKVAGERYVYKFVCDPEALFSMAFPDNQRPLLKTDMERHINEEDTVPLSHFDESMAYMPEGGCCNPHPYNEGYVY
In short: as §1

## AACGAA
[1]
  binding signal: 1.07 fold enrichment (6-mer frequency, TF over GST control)
[2]
  binding signal: 1.14 fold enrichment (6-mer frequency, TF over GST control)
[3]
  binding signal: 1.15 fold enrichment (6-mer frequency, TF over GST control)
[4]
  binding signal: 1.15 fold enrichment (6-mer frequency, TF over GST control)
[5]
  binding signal: 1.18 fold enrichment (6-mer frequency, TF over GST control)
[6]
  binding signal: 1.15 fold enrichment (6-mer frequency, TF over GST control)
[7]
  binding signal: 1.14 fold enrichment (6-mer frequency, TF over GST control)
[8]
  binding signal: 1.19 fold enrichment (6-mer frequency, TF over GST control)
[9]
  binding signal: 1.13 fold enrichment (6-mer frequency, TF over GST control)
[10]
  binding signal: 1.15 fold enrichment (6-mer frequency, TF over GST control)
[11]
  binding signal: 1.22 fold enrichment (6-mer frequency, TF over GST control)
[12]
  binding signal: 1.33 fold enrichment (6-mer frequency, TF over GST control)
[13]
  binding signal: 1.2 fold enrichment (6-mer frequency, TF over GST control)
[14]
  binding signal: 1.1 fold enrichment (6-mer frequency, TF over GST control)
[15]
  binding signal: 1.13 fold enrichment (6-mer frequency, TF over GST control)
[16]
  binding signal: 1.11 fold enrichment (6-mer frequency, TF over GST control)
[17]
  binding signal: 1.19 fold enrichment (6-mer frequency, TF over GST control)
[18]
  binding signal: 1.08 fold enrichment (6-mer frequency, TF over GST control)
[19]
  binding signal: 1.09 fold enrichment (6-mer frequency, TF over GST control)
